According to publication PMC5540273 (PLoS ONE, 2017):

Tested on: WNK4
Settings: concentration: 1 μM, replicates: in singlicate; n = 1
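Also: KINOMEscan kinase panel screen.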

In order of rising “%Inh” value:
1. COc1cc2ncnc(Nc3ccc4nc(-c5ccccc5)[nH]c4c3)c2cc1OC.Cl [GW282450]  0%
2. Cc1cccc(-c2cc(Nc3ccncc3)c3ccccc3n2)n1 [GSK223675]  0%
3. Cn1ccc2ncnc(Oc3ccc(Nc4nc5ccccc5[nH]4)cc3)c21  0%
4. CCn1c(-c2cccnc2O)nc2cnccc21 [SB-736715]  0%
5. CS(=O)(=O)c1ccc(-c2c(-c3ncn[nH]3)sc(N3CCOCC3)c2C#N)cc1  0%
6. CC1=C(C(=O)Nc2cc3cn[nH]c3cc2F)C(c2ccc(C(F)(F)F)cc2)CC(=O)N1 (stereo not drawn) [GSK429286]  0%
7. Cc1cccc(-c2nc(C)cc(Nc3ccncc3)n2)n1 [GSK257997]  0%
8. Cn1ccc2ncnc(Oc3ccc(NC(=O)Nc4ccccc4)cc3)c21  1%
9. NC(=O)c1nnc2ccccc2c1N  9%
10. CN1C(=O)C(Nc2ccc(Cl)c(C(=O)O)c2)=C(c2ccc(Cl)cc2)C1=O [SB-404290]  16%
11. Fc1cc(Cl)ccc1Nc1ccnc2cc(I)ccc12 [GW551191]  16%
12. COc1ccc(C2=C(Nc3cccc(C(=O)O)c3)C(=O)NC2=O)cc1 [SB-390765]  24%
13. Cc1ccc(NC(=O)Nc2cc(C(C)(C)C)nn2-c2ccccc2)cc1 [GSK1014915]  25%
14. COc1ccccc1CNC(=O)c1cc(C(=O)c2ccccc2C)c[nH]1 [GSK364507]  32%
15. Cc1cccc(-c2nc(Nc3ccc4[nH]ncc4c3)c3ccccc3n2)n1 [GW857175]  50%
